The results in this text go back to PubChem BioAssay.

Test [1] addresses Albumin (Bos taurus) (UniProt P02769). The experiment in a line: bovine serum albumin binders on microarray, profiling panel, artefact control for SMM control protein annotation, biochemical, small-molecule microarray, Alexa647 label, 635/667 nm fluorescence (AID 1118).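 Also: score merges 667 nm emission intensity and signal-to-noise per printed compound spot.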 To be noted: BSA-A647 binding, fluorescence 635 nm, higher = more signal.
Test [2] in a line: small-molecule microarray binders of probe aXIP, primary screen, biochemical, NeuroSMM set, 635/667 nm fluorescence (AID 1119).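 Also: probe is the protein aXip251-270 applied at 1 µg/mL to compound-printed slides; binding of probe to printed compounds measured as 667 nm fluorescence plus signal to noise.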 Particulars: higher = more signal, called active from +8 up or from −8 down.
The nature of test [3]: small-molecule binders of probe aNOTCH3, primary screen, biochemical, small-molecule microarray, 635/667 nm fluorescence (AID 1120).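 Also: probe is a biotin-tagged antibody raised against NOTCH3 rather than NOTCH3 protein; score merges spot fluorescence near 667 nm with spot signal to noise.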 Particulars: higher = more signal.
A short description of test [4]: small-molecule binders of probe aNOTCH2, primary screen, biochemical, small-molecule microarray, 635/667 nm fluorescence (AID 1121).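 Also: score merges feature fluorescence read at 667 nm with its signal to noise.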 Particulars: higher = more signal.
The target in test [5] is Carbonic anhydrase 2 (Homo sapiens) (UniProt P00918). The experiment in a line: CAII small-molecule binders, profiling panel, biochemical, small-molecule microarray, Alexa647-labelled CAII (AID 1122). Particulars: CAII-A647 binding fluorescence, higher = more signal.
Test [6] can be described thus: COS7 lysate on small-molecule microarray, probe aHis, 635 nm (AID 1123).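 Also: z-score combines 667nm fluorescence intensity with signal-to-noise per printed compound spot.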 To be noted: COS7 cell lysate, fluorescence, higher = more signal.
Test [7] in a line: compound binding in COS7 lysate, probe aLAP1, primary screen, cell lysate, small-molecule microarray (AID 1124).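 Also: lysate comes from COS7 cells expressing LAP1 and is applied at 0.3 µg/mL; score merges spot fluorescence near 667 nm with signal-to-noise over triplicate slides.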 Particulars: probe aLAP1, fluorescence, higher = more signal.
The subject of test [8] is Sam68 (KHDRBS1). Nature of the test: Sam68 small-molecule binders, primary screen, biochemical, small-molecule microarray, 635 nm fluorescence (AID 1125).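 Also: score merges 667 nm channel intensity with signal to noise over triplicate slides.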 To be noted: small-molecule microarray binding, higher = more signal.
The test system of test [9] is Chordin-like protein 2 (CHRDL2). The experiment in a line: CHRDL2 small-molecule binders, primary screen, biochemical, small-molecule microarray, 635 nm fluorescence (AID 1126).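 Also: printed compound slides probed with Chrdl2 protein at 4 µg/mL for 1 h at 4 C; score merges 667 nm emission intensity with signal to noise over three replicate slides.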 To be noted: small-molecule microarray binding, fluorescence 635 nm; higher = more signal.
In test [10] the target is Concanavalin-A (Canavalia ensiformis) (UniProt P02866). Nature of the test: ConA small-molecule binders, primary screen, artefact control for SMM control protein annotation, biochemical, small-molecule microarray, Alexa647 label, 635 nm (AID 1127).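 Also: z combines 667 nm emission intensity with signal-to-noise across three replicate slides.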 Particulars: ConA-A647 binding fluorescence, higher = more signal.
Chain of Concanavalin-A (Canavalia ensiformis) (P02866 whole entry, looked up): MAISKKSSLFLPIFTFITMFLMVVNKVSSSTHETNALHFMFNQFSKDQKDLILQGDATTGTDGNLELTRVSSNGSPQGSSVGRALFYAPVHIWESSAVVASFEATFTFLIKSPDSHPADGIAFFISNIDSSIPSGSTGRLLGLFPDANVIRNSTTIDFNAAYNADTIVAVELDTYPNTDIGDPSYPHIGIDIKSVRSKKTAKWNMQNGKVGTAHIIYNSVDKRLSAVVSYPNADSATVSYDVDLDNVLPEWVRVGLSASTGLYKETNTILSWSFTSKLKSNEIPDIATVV
Test [11] is described as follows: anti-His antibody binders, primary screen, artefact control for SMM control protein annotation, biochemical, small-molecule microarray, 635 nm fluorescence (AID 1128).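 Also: score merges feature fluorescence with signal-to-noise for each printed compound spot.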 Particulars: anti-His Alexa647 antibody binding, higher = more signal.
Test [12] concerns Human papillomavirus type 1a E7 protein (residues 1-88). Nature of the test: HPV1a E7 small-molecule binders, primary screen, biochemical, small-molecule microarray, residues 1-88, 635 nm (AID 1129). Particulars: small-molecule microarray binding, fluorescence 635 nm; higher = more signal.
Test [13] concerns the target Focal adhesion kinase 1 (Homo sapiens) (UniProt Q05397). The experiment in a line: small-molecule microarray binders of FAK, primary screen, biochemical, 635/667 nm fluorescence, BSA, DTT (AID 1130).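 Also: composite of spot emission at 667 nm and signal to noise over triplicate slides.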 Particulars: PTK2 binding, 635 nm fluorescence, higher = more signal.
Test [14] concerns Fibrinogen (Alexa647-labelled). The experiment in a line: fibrinogen binders on compound microarrays, profiling panel, artefact control for SMM control-protein annotation, biochemical, small-molecule microarray, 635/667 nm fluorescence (AID 1131).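 Also: z-score merges 667 nm fluorescence with per-spot signal-to-noise over triplicate slides.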 Particulars: fibrinogen-A647 binding fluorescence, higher = more signal.
The target of test [15] is Follistatin (Homo sapiens) (UniProt P19883). Nature of the test: follistatin binders on small-molecule microarrays, primary screen, biochemical, small-molecule microarray, 635/667 nm fluorescence (AID 1132). To be noted: FST binding, 635 nm fluorescence, higher = more signal.
Chain of Follistatin (Homo sapiens) (P19883 whole entry, looked up): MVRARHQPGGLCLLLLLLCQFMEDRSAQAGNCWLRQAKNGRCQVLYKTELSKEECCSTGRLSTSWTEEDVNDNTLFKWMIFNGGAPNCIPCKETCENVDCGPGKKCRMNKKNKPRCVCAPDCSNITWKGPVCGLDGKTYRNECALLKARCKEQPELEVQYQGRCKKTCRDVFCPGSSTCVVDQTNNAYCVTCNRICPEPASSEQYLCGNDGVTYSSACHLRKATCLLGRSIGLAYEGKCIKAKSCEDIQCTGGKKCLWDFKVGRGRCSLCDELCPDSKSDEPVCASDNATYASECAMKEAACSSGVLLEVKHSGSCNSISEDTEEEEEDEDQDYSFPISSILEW
Test [16] has as its target Fibroblast growth factor 2 (Homo sapiens) (UniProt P09038). The experiment in a line: FGF2 binders on small-molecule microarrays, primary screen, biochemical, small-molecule microarray, 635/667 nm fluorescence (AID 1133). To be noted: small-molecule microarray binding, FGF2, fluorescence 635/667; higher = more signal.
A short description of test [17]: mitochondrial membrane potential change in A549 cells, profiling panel, cell-based, JC-1 fluorescence, basal, 24 h, 100 nL (AID 1138).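 Also: A549 lung adenocarcinoma cells under basal conditions with no added stimulus; test concentration not given here.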 To be noted: higher = more signal.
The test system of test [18] is Lefty1. The experiment in a line: Lefty1 binders on small-molecule microarrays, primary screen, biochemical, small-molecule microarray, 635/667 nm fluorescence (AID 1139). Particulars: small-molecule microarray binding, fluorescence 635/667; higher = more signal.
Test [19] deals with wheat germ agglutinin (Triticum aestivum), Alexa647-labelled. The experiment in a line: wheat germ agglutinin binders on compound microarrays, profiling panel, artefact control for SMM control-protein annotation, biochemical, small-molecule microarray, 635/667 nm fluorescence (AID 1140).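 Also: score merges 667 nm feature emission with signal to noise over triplicate slides.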 To be noted: WGA-A647 binding, 635 nm fluorescence, higher = more signal.
Test [20] concerns the target Luciferin 4-monooxygenase (Photinus pyralis) (UniProt P08659). Nature of the test: firefly luciferase enzyme inhibitors, primary screen, biochemical, luminescence, purified enzyme, 2006 set (AID 1141).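 Also: cell-free assay with purified firefly luciferase at 100 ng per well in PBS; test concentration not given here.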 Particulars: SteadyGlo luminescence, 30 min, higher = more signal, called active from +8 up or from −8 down.

The source made the active and inactive calls.

Chain of Focal adhesion kinase 1 (Homo sapiens) (Q05397 whole entry, looked up): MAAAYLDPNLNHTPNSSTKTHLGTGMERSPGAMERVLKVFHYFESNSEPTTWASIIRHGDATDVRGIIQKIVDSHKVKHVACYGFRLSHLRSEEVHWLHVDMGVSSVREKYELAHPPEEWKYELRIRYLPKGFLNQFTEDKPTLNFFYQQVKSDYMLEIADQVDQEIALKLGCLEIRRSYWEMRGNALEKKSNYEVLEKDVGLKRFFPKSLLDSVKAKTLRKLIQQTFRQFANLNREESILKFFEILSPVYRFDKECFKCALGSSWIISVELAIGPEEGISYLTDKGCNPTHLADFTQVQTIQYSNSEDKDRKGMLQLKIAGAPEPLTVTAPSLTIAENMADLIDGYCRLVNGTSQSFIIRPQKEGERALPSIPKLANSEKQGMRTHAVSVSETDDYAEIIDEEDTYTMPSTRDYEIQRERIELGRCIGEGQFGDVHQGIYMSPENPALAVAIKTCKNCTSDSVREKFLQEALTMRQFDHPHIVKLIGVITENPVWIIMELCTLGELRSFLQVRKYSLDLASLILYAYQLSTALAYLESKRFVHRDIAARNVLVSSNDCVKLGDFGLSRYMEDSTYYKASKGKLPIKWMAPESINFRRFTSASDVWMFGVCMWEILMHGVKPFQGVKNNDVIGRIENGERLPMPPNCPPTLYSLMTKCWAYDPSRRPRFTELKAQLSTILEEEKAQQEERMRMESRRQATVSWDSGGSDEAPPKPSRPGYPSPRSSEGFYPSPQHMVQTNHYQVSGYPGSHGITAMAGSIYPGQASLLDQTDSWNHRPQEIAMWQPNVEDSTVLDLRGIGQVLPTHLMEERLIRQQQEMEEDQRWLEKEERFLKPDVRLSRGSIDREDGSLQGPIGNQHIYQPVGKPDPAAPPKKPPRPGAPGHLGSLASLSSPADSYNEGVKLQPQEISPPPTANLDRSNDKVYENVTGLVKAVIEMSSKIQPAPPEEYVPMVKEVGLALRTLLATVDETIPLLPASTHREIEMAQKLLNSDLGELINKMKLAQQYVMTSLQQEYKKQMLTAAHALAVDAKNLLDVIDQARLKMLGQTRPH
Chain of Luciferin 4-monooxygenase (Photinus pyralis) (P08659 whole entry, looked up): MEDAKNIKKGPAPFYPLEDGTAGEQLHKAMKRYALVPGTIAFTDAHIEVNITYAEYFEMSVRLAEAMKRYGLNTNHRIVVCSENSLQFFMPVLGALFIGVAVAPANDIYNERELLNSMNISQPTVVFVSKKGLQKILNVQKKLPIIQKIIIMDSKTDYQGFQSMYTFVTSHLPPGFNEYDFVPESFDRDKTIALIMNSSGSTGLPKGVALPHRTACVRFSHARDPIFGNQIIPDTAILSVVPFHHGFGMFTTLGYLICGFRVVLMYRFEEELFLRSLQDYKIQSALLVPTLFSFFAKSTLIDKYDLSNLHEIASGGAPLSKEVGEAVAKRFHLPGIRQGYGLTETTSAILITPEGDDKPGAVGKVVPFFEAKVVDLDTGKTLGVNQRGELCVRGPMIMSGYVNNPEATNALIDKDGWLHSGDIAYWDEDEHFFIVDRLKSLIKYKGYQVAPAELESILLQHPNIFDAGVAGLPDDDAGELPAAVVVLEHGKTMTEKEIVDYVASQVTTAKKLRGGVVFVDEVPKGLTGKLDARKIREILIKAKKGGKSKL
Chain of Fibroblast growth factor 2 (Homo sapiens) (P09038 whole entry, looked up): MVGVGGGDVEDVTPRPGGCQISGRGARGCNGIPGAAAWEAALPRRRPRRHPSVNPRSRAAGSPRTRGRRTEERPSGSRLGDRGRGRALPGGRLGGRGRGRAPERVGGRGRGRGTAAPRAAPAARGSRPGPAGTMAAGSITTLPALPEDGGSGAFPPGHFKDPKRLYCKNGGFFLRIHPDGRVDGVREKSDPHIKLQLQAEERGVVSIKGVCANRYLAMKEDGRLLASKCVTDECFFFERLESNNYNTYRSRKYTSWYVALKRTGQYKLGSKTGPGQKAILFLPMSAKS
Chain of Albumin (Bos taurus) (P02769 whole entry, looked up): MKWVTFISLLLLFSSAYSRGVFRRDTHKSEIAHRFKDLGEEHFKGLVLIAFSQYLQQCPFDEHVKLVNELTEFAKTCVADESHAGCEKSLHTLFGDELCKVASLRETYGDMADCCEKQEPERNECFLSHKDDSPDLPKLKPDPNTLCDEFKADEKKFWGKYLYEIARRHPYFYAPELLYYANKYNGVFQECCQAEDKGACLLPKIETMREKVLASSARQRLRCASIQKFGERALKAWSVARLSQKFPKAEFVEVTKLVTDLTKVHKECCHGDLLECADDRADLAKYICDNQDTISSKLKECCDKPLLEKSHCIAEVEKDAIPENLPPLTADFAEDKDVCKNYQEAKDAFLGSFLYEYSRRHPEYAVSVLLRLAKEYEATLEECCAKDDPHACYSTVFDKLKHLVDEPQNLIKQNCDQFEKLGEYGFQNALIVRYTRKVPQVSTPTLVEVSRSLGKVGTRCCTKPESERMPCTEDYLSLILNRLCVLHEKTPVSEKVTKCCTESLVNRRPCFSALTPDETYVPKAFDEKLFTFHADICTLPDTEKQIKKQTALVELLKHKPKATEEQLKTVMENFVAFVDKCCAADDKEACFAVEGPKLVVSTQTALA

In the case of `COc1ccc([Si](C)(C)[C@@H]2[C@@H](CCn3cc([C@H](O)c4ccccc4)nn3)O[C@]3(C(=O)N(C)c4c(Br)cc(C)cc43)[C@H]2C)cc1`, the composite z-score in test [1] was -0.0364; in [3] it was -0.129; in [4], -0.118; in test [5], -0.273; in [6] it was -0.525; in test [7], -0.129. The composite z-score is -0.849 in test [8]; -0.254 in test [9]; -0.679 in test [10]; 0.18 in test [11]; -0.773 in [12]; -0.501 in test [13]. Also, the composite z-score is -0.59 in [14]; 1.19 in [15]; 1.44 in [16]; -0.166 in test [18]; 0.397 in test [19]. Also, in test [2], the composite Z-score was 0.62 (inactive). Further, the z-score in test [17] is 0.517; in test [20] it was -2.15 (inactive).

`C=CC[C@]1(C(=O)N(C)C)N=C(c2ccc(OCCCO)cc2)O[C@H]1c1ccccc1CN=[N+]=[N-]`: the composite z-score is 0.79 in test [1]; -0.014 in [3]; 0.0111 in [4]; 0.548 in test [5]; 2.11 in test [6]; 0.79 in [7]. Also, the composite z-score in [8] is 1.04; in test [9], -0.474; in test [10], 1.11; in [11], 1.84; in test [12] it was 1.23; in [13] it was 0.418. For the same molecule, the composite z-score was 0.415 in test [14]; 1.27 in test [15]; 0.521 in [16]; -0.168 in [18]; 0.757 in test [19]. Moreover, the composite Z-score in test [2] was 0.328 (inactive). Further, the z-score is 2.49 in [17] and -1.12 (inactive) in test [20].

Turning to `CC(C)C[C@@H]1NC(=O)[C@@H]2C[C@H](C(=O)NCCCCCNC(=O)CS)[C@H](c3cccc(OCCO)c3)N2C1=O`, the composite z-score in test [1] was -1.16; in [3], 0.0469; in test [4], -0.0624; in [5] it was 0.588; in test [6], 1.47; in test [7], -0.383. The composite z-score in test [8] was 1.31; in [9], 0.767; in test [10], 1.18; in [11], 2.82; in [12], 1.18; in test [13], 1.35. The composite z-score in test [14] was determined as 0.837; in test [15], 1.38; in test [16], 1.3; in test [18] it was 1.13; in [19], 1.23. For the same molecule, in test [2], the composite Z-score is 0.262 (inactive). Besides, the z-score in [17] is -0.018; in test [20] it was -2.15 (inactive).

For the molecule `NCCCCCCNC(=O)[C@@H]1C[C@@H]2C(=O)N[C@@H](Cc3ccccc3)C(=O)N2[C@@H]1c1ccc(O)cc1`, the composite z-score in [1] is 0.676; in [3] it was 0.0418; in [4], -0.112; in [5], 0.65; in test [6], 0.68; in test [7] it was 0.915. Also, the composite z-score in test [8] was 1.06; in [9], 0.283; in [10], 1.12; in test [11], 1.94; in test [12], 0.434; in [13] it was 0.332. In addition, the composite z-score in [14] was 0.63; in [15] it was 0.898; in test [16] it was 0.312; in test [18], 0.104; in test [19], 0.931. Besides, the composite Z-score in test [2] is 0.755 (inactive). For the same molecule, the z-score in [17] was 0.613; in [20], -1.15 (inactive).

For `COCCOC(=O)N1C(=O)[C@@]2(c3cc(C#CCNC(N)=O)ccc31)[C@H](C(=O)NC[C@H](O)c1ccccc1)[C@H]1C(=O)O[C@H](c3ccccc3)[C@H](c3ccccc3)N1[C@@H]2c1ccc(O)cc1`, the composite z-score in [1] is 0.348; in test [3] it was -0.0044; in test [4] it was -0.104; in [5], 0.0718; in [6], 1.14; in test [7] it was 1.01. In addition, the composite z-score in test [8] was 0.928; in [9], -0.474; in test [10] it was 1.02; in test [11] it was 0.95; in test [12], 0.502; in [13], 0.492. In addition, the composite z-score in test [14] came out at 0.651; in test [15], 1.35; in test [16] it was 0.674; in test [18], 0.16; in [19], 0.436. In addition, the composite Z-score in test [2] was 0.239 (inactive). Further, the z-score is -0.175 in test [17] and -1.48 (inactive) in test [20].
